Source: PubChem BioAssay AID1209 (Sanford-Burnham Center for Chemical Genomics, 2008)
The whole screen tested about 190,000 compounds, of which about 810 (0.43%) were called active. This is one part of a sample in which actives are shown more often than they occur. Values without a mark were called inactive. No stated cut-off is given here; in the data, active means inhibition above about 50%; inactive means the rest.

The molecules below were run against Mannose-6-phosphate isomerase (Homo sapiens) (UniProt P34949) (assay: MPI enzyme activity inhibition – biochemical, fluorescence intensity, coupled assay, primary screen (AID 1209;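 further: plate controls were DMSO vehicle for no effect and wells lacking substrate for full effect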)). Details: purified PMI enzyme, at 20 µM, stronger effect = higher value.
Sequence of Mannose-6-phosphate isomerase (Homo sapiens) (P34949 whole entry, looked up): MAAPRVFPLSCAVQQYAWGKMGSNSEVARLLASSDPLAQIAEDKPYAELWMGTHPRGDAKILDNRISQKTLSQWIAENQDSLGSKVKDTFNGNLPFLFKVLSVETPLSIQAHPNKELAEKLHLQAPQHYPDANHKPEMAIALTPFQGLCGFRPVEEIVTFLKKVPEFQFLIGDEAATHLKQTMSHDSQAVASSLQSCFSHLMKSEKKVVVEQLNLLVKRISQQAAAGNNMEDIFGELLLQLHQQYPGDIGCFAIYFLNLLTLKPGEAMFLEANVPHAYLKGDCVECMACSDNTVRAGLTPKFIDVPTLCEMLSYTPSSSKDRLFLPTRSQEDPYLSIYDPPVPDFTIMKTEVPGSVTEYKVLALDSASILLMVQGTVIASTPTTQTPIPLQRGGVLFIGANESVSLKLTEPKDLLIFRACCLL
Molecule `O=C(Nc1ccc([N+](=O)[O-])cc1)Nc1ccc(N2CCOCC2)c2nonc12` has an inhibition of 34.2%.
`Cc1c(C(=O)NN)sc(-c2ccccc2)c1C#N` showed an inhibition of -23.8%.
Molecule `Cc1ccc(C(=O)CSc2nc3cc(S(=O)(=O)N4CCOCC4)ccc3o2)cc1` has an inhibition of 25.2%.
In the case of `CSc1ccc(-c2nc(O)c3cnccn23)cc1`, the inhibition is reported as -16.4%.
In the case of `CN(C)c1ccc(/C=N/Nc2cc(N3CCOCC3)nc(N3CCOCC3)n2)cc1`, the inhibition is reported as 73.3% (active).
With `O=C(C1CCN(Cc2ccccc2)CC1)N1CCCC1` the inhibition was -5.2%.
In the case of `CC(C)(C)NC(=O)c1cc(-c2ccccc2)n[nH]1`, the inhibition is reported as 70.1% (active).
For `Cc1cccc(NC(=O)c2ccccc2OCC(=O)N2CCOCC2)c1C`, the inhibition was 11.4%.
In the case of `Cc1ccccc1NC(=O)C1c2cccc[n+]2CC(=O)N1c1c(C)cccc1C` (stereo unspecified), the inhibition is reported as 91.6% (active).
`Cc1snc(SCC(=O)c2ccc(F)cc2)c1C#N` showed an inhibition of -11.6%.
In the case of `CCOC(=O)c1sc(N(C)C(C)=O)nc1C`, the inhibition is reported as -2.3%.
`Cn1c(SCC(=O)N2CCOCC2)nnc1-c1cccc(NC(=O)c2ccccc2F)c1` showed an inhibition of 2.1%.
For `CN(C)/C=C1\C(=O)N(c2ccc([N+](=O)[O-])cc2)N=C1c1ccccc1`, the inhibition was 24.5%.
`NNC(=O)CNc1cccc(Cl)c1` was tested, and the inhibition was -2.4%.
`C=CCNC(=O)c1cc(C(=O)C(C)c2ncc(C(F)(F)F)cc2Cl)c[nH]1` (stereo unspecified) showed an inhibition of 0.9%.
With `COc1ccc(C(=O)C[N+]2(C)CCOCC2)cc1` the inhibition was 81.3% (active).
Molecule `O=[N+]([O-])c1ccc(O)c2ncccc12` has an inhibition of -7.5%.
Molecule `CN(C)c1ccc(/C=N/NC(=S)NCc2ccco2)cc1` has an inhibition of -8%.
`Cc1nnc(N/N=C/c2ccc(-c3ccc(Br)cc3)o2)n1N` was tested, and the inhibition was -11.5%.
Molecule `CCC(=O)NC(c1cccs1)c1ccc2cccnc2c1O` (stereo unspecified) has an inhibition of 33.8%.
Work on `COc1ccc(Cl)cc1N/C(N)=N/c1nc(CSc2ccc(C)cc2)cc(=O)[nH]1` yielded an inhibition of 3.7%.
Work on `CCOC(=O)c1c(C)oc2c1c(CN1CCN(C(=O)OCC)CC1)c(O)c1ccccc12` yielded an inhibition of 25.1%.
`O=S(=O)(Nc1cc(Sc2cccc3cccnc23)c(O)c2ccccc12)c1ccccc1` showed an inhibition of 9.2%.
`COc1ccc2[nH]c(=S)[nH]c2c1` showed an inhibition of 16.4%.
`O=C(CC(SCCO)c1ccc2c(c1)OCO2)c1ccco1` (stereo unspecified) gave an inhibition of 10.7%.
With `COc1cc(NC(c2ccccc2)c2ccccc2)cc(OC)c1OC` the inhibition was 62.4% (active).
`COc1ccc(S(=O)(=O)N2CCC(C(=O)NCc3ccccn3)CC2)cc1Cl` was tested, and the inhibition was 16.7%.
For `CC(C)N1C(=O)S/C(=C/c2ccc(Sc3nc4ccccc4[nH]3)o2)C1=O`, the inhibition was 26.5%.
Work on `O=C(CSc1nnc2ccccn12)NNC(=O)c1ccccc1` yielded an inhibition of -2.1%.
`Oc1ccc(/C=N/Nc2ccc(C(F)(F)F)cn2)cc1` was tested, and the inhibition was -2.8%.
Work on `CC(C(=O)NCCS(=O)(=O)c1ccc(Cl)cc1)S(=O)(=O)c1ccc(Cl)cc1` (stereo unspecified) yielded an inhibition of -15.8%.
In the case of `Cc1ccc(NC(=S)Nc2ccc3nc(-c4ccccn4)c(-c4ccccn4)nc3c2)cc1C`, the inhibition is reported as 76.2% (active).
In the case of `CCCOC(=O)c1c(N)sc(C(=O)OCC)c1C`, the inhibition is reported as 2.1%.
Molecule `Cc1ccccc1N1C(=O)CSC1=C(C#N)C#N` has an inhibition of -15.3%.
`FC(F)(F)c1cccc(OCCOCCn2cncn2)c1` gave an inhibition of 3.9%.
In the case of `Cc1ccc2c(c1)C(=O)CCN2`, the inhibition is reported as -1.2%.
In the case of `COc1ccc(C(=O)Nc2sc3c(c2C#N)CCN(C(C)=O)C3)cc1`, the inhibition is reported as 5.9%.
`Cc1ccc(C(=O)c2c(NC(=O)c3ccccc3C)sc(C)c2C)cc1` was tested, and the inhibition was 12.9%.
In the case of `C/C(CC(=O)N1CCN(C=O)CC1)=N\NC(=O)c1ccc(Cl)cc1`, the inhibition is reported as -0.6%.
With `O=C(CN1C(=O)C2C3C=CC(C3)C2C1=O)Nc1ccc(F)cc1` (stereo unspecified) the inhibition was 0.9%.
For `CCC(CC(C)(C)O)C(=O)NNC(=S)Nc1ccccc1` (stereo unspecified), the inhibition was 3.1%.
For `COc1ccc(OC)c(NC(=O)c2cc3c(=O)n4ccccc4nc3n2C)c1`, the inhibition was -10.9%.
`CC1CCC(NC(=O)Cn2ncc3ccccc32)CC1` (stereo unspecified) gave an inhibition of 8.4%.
Work on `CC(=O)CC(C)=NCCN=C(C)CC(C)=O` yielded an inhibition of -3.7%.
For `CN(C)c1ccc(C(=S)NCc2ccco2)cc1`, the inhibition was 50.7% (active).
`CCOC(=O)NC1(NC(C)C)Oc2ccccc2O1` showed an inhibition of 12.2%.
For `O=C(c1cn[nH]c1)c1cc(F)ccc1O`, the inhibition was 12.2%.
For `O=C1/C(=C/Nc2ccc3c(c2)OCO3)CCc2ccccc21`, the inhibition was 96.4% (active).
Work on `CC1(C)C/C(=N\O)c2cc3c(nc2C1)CCCC3` yielded an inhibition of -3%.
For `Cc1ccc(N(C(=O)Cn2nnc3ccccc32)C(C(=O)NC2CCCCC2)c2cn(C)nc2C)cc1` (stereo unspecified), the inhibition was -4.2%.
Molecule `CC(C)[C@H](NC(=O)c1ccccc1)C(=O)OCC(=O)N1CC(=O)Nc2ccccc21` has an inhibition of 14.2%.
`O=C(c1ccccc1)C(C(=O)N1CCc2ccccc2C1)n1ccccc1=O` (stereo unspecified) gave an inhibition of 8.6%.
`CCC1=[N+](C)c2cccc3cccc(c23)N1C` was tested, and the inhibition was 51% (active).
`COc1ccc(C(=O)CCC(C)(C)[N+](=O)[O-])cc1` showed an inhibition of -6.3%.
With `COc1ccc(-c2oc3cc(OC)c(O)c(OC)c3c(=O)c2OC)cc1O` the inhibition was 3.4%.
Molecule `OCCN(CCO)c1ccc(C(c2ccccc2Cl)c2ccc(N(CCO)CCO)cc2Cl)c(Cl)c1` has an inhibition of 22.1%.
With `Cc1noc(C)c1C(=O)OCC(=O)C12CC3CC(CC(C3)C1)C2` the inhibition was 100% (active).
`COc1ccc(OCC(=O)Nc2ncc3c(n2)CC(C)(C)CC3=O)cc1` gave an inhibition of 7.1%.
`COCCn1cc(C(=O)c2cc(Br)ccc2O)cc(C#N)c1=O` gave an inhibition of -5.8%.
`CCN1C(=O)c2cccc3c(N)ccc1c23` was tested, and the inhibition was 64.7% (active).
In the case of `CCN(CC)c1ccc(NC(=O)c2ccccc2Br)cc1S(=O)(=O)Nc1ccccc1OC`, the inhibition is reported as 63.9% (active).
For `CCO/C=N/c1c(C#N)c2c(c(=S)n1C)COC(C)(C)C2`, the inhibition was 5.8%.
For `CC(c1nc2ccccc2o1)N1C(=O)c2ccccc2C1=O` (stereo unspecified), the inhibition was 66.9% (active).
`COC(=O)c1c(NC(=S)Nc2cc(OC)c(Cl)cc2OC)sc2c1CCCCC2` was tested, and the inhibition was 25.1%.
`CCOC(=O)c1sc(=S)n(-c2ccc(C)cc2)c1N` was tested, and the inhibition was 30.1%.
`Oc1ccc(/C=N/N=C(c2ccccc2)c2ccccc2)c(O)c1O` was tested, and the inhibition was 67.9% (active).
